Laboratory results: PubChem BioAssay (NCATS)
Where “and” joins values, the source holds several entries; their conditions need not be identical. Equal entries are not always repeated. Records with an inconclusive call do not appear. Calls of active or inactive are those of the source. Unless noted, calls follow the shape of the dose curve; as a rule, active = well fitted curve in the direction sought with a large enough effect; inconclusive = small, poorly fitted or top-dose-only effect, or another doubt; inactive = no such curve, though single readings can be large; an effect the other way counts as inactive or inconclusive.

Experiments:
[1] = Cell Viability - BJ (AID 421; calls by dose curve;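 also: potency is read from the fitted curve at half-maximal effect; cells exposed to compound for 40 hours at 37 °C before readout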); conditions: BJ fibroblast viability, qHTS
Outline: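 Cytotoxicity as drop in intracellular ATP (CellTiter-Glo, 20 min RT) after 40 hr compound exposure of BJ fibroblasts at 37 °C. Titrations scaled between DMSO and 100 uM tamoxifen, Hill-fitted for AC50.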

[2] = Cell Viability - HUV-EC-C (AID 542); conditions: HUV-EC-C endothelial cell viability, qHTS; series mostly up to 92.2 µM; also: % is scaled to controls: 0 for no effect and ±100 for the full control effect; nearly all actives have a fitted effect of over 35% in size
Outline: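 HUV-EC-C normal human vascular endothelial cells, 1000 cells/well, pre-incubated 5 hr at 37 °C, then exposed to compounds for 40 hr at 37 °C in complete medium. Viability measured as intracellular ATP by CellTiter-Glo luminescence; AC50 from Hill fits.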

[3] = Cellular Toxicity (caspase-3) HUV-EC-C (AID 656); conditions: HUV-EC-C cells, caspase-3 activation (apoptosis), vehicle = 0, 100 µM tamoxifen = 100%; series mostly up to 92.2 µM
Outline: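 HUV-EC-C cells (1000/well) in complete medium, compound-treated 16 h at 37 °C; caspase-3/7 activity read by Caspase-Glo 3/7 luminescence. Normalized to DMSO (basal) and 100 uM tamoxifen (100%); AC50 from Hill-equation concentration-response fits.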

[4] = Cellular Toxicity (caspase-3) MRC-5 (AID 659); conditions: MRC-5 cells, luminescence, normalized: DMSO 0%, 10 µM staurosporine 100%; series mostly up to 91.7 µM
Outline: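 Concentration-dependent caspase 3/7 activation is measured in human normal lung fibroblasts (MRC-5) following 16-hour treatment. AC50 values come from standard Hill-equation modeling of luminescence normalized to DMSO and 10 uM staurosporine.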

[5] = Cellular Toxicity (caspase-3) Mesangial (AID 660); conditions: mesangial cells, normalized: DMSO 0%, 100 µM tamoxifen 100%; series mostly up to 91.7 µM;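 also: cells exposed to compound for 16 h before the caspase read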
Outline: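 Human renal glomerular mesangial cells (1000/well) were treated with compounds for 16 h at 37 °C in complete medium, then caspase 3/7 activity was read by Caspase-Glo luminescence. Data were normalized to DMSO and 100 uM tamoxifen; AC50 from Hill fits.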

[6] = Cellular Toxicity (caspase-3) SK-N-SH (AID 661); conditions: SK-N-SH caspase-3 activation, qHTS; series mostly up to 91.7 µM
Outline: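 SK-N-SH human neuroblastoma cells (1500/well) were treated with compounds for 16 hr at 37 °C in complete medium; caspase 3/7 activity was read by Caspase-Glo luminescence. AC50 came from Hill fits of data normalized to DMSO and 10 uM staurosporine.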

[7] = Cellular Toxicity (caspase-3) Hek293 (AID 664); conditions: HEK293 caspase-3 activation, DMSO = 0%, 100 µM tamoxifen = 100%; at 92.2 µM (top of the series);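 also: cells exposed to compound for 16 h at 37 °C before readout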
Outline: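 HEK293 cells were exposed to compounds in complete medium for 16 hr at 37 °C, then caspase-3/7 activity was read by Caspase-Glo 3/7 luminescence after 20 min at room temperature. Data normalized to DMSO and 100 uM tamoxifen; AC50 from Hill fits.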

[8] = Cellular Toxicity (caspase-3) NIH 3T3 (AID 666); conditions: NIH 3T3 caspase-3 activation, apoptosis/toxicity; series mostly up to 92.2 µM;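 also: caspase signal read after 16 h compound exposure; 0% = DMSO basal and 100% = 100 µM tamoxifen stimulation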
Outline: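 Mouse NIH 3T3 fibroblasts (1000 cells/well) were treated with compound for 16 hr at 37°C in complete medium; caspase-3/7 activity was read by Caspase-Glo luminescence. Normalized to DMSO and 100 uM tamoxifen; AC50 from Hill fits.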

[9] = MultiTox-Fluor Cytotoxicity Assay - LYMP1-001 - Dead Cells (AID 946); conditions: LYMP1-001 lymphoblastoid cells, dead-cell protease fluorescence; series mostly up to 92.2 µM
Outline: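 Cytotoxicity as increased dead-cell protease fluorescence (bis-AAF-R110, 485/520 nm), read 60 min after MultiTox-Fluor reagent. Human lymphoblastoid line exposed 16 h; Hill-fitted AC50, with DMSO as 0% and 15 uM tetraoctylammonium bromide as 100%.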

[10] = Cell Viability - LYMP1-002 - Assay at 16 hr (AID 948); conditions: LYMP1-002 lymphoblastoid cell viability; series mostly up to 92.2 µM;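 also: 0% = DMSO alone and full effect = 92 µM tetraoctylammonium bromide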
Outline: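 LYMP1-002 human lymphoblastoid cells, 2500/well, were treated with compounds for 16 hr at 37 C in complete medium. Viability was read as intracellular ATP by CellTiter-Glo luminescence, and AC50 was derived from a Hill fit to concentration-response data.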

[11] = MultiTox-Fluor Cytotoxicity Assay - LYMP1-003 - Live Cells (AID 962); conditions: LYMP1-003 lymphoblastoid cells, MultiTox-Fluor live-cell protease fluorescence; series mostly up to 92.2 µM;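 also: 0% = DMSO only and full loss = 92 µM tetraoctylammonium bromide; cytotoxic hits lower the live-cell protease signal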
Outline: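 LYMP1-003 human lymphoblastoid cells (2500/well) in complete medium were preincubated 5 hr at 37 C, then exposed to compounds for 16 hr at 37 C. Live-cell protease cleavage of GF-AFC read by fluorescence (Ex/Em 405/510); AC50 from Hill fits.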

[12] = Cell Viability - LYMP2-003 (AID 965); conditions: LYMP2-003 lymphoblastoid cell viability; series mostly up to 92.2 µM;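 also: cells exposed to compounds for 24 h before reading; 0% = DMSO only and full effect = 92 µM tetraoctylammonium bromide; nearly all actives have a fitted effect of over 50% in size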
Outline: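 Human lymphoblastoid LYMP2-003 cells, 2500/well, exposed to compounds for 24 h at 37 C in complete medium. Viability read as intracellular ATP by CellTiter-Glo luminescence; AC50 from Hill-equation fits of qHTS concentration-response data.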

[13] = Cell Viability - LYMP2-013 (AID 970); conditions: LYMP2-013 lymphoblastoid cells viability; series mostly up to 92.2 µM;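 also: 0% = DMSO only and full inhibition = tetraoctylammonium bromide control; nearly all actives have a fitted effect of over 55% in size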
Outline: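 Human lymphoblastoid cells, 2500/well, were preincubated 5 hr at 37 C, then treated with compounds for 24 hr at 37 C in complete medium. Intracellular ATP was read by CellTiter-Glo luminescence; AC50 from Hill-equation fits of concentration-response data.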

[14] = Cell Viability - LYMP2-015 (AID 971); conditions: LYMP2-015 lymphoblastoid cell viability; series mostly up to 92.2 µM;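 also: 0% = DMSO only and full effect = 92 µM tetraoctylammonium bromide; nearly all actives have a fitted effect of over 55% in size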
Outline: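 Human lymphoblastoid cells (2500/well) in complete medium were preincubated 5 hr at 37 C, then compound-treated 24 hr at 37 C. Intracellular ATP was read by CellTiter-Glo luminescence after 30 min at room temperature; AC50 came from Hill-equation concentration-response fits.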

[15] = Cell Viability - LYMP2-017 (AID 972); conditions: LYMP2-017 lymphoblastoid cell viability; series mostly up to 92.2 µM; also: % is scaled to controls: 0 for no effect and ±100 for the full control effect; nearly all actives have a fitted effect of over 55% in size
Outline: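 Human lymphoblastoid cells (2500/well) were seeded in complete medium, held 5 hr at 37 C, then exposed to compounds for 24 hr at 37 C. Intracellular ATP was read by CellTiter-Glo luminescence after 30 min at room temperature, with AC50 values from Hill-equation fits.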

[16] = Cell Viability - LYMP2-007 (AID 979); conditions: LYMP2-007 lymphoblastoid cell viability; series mostly up to 92.2 µM;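 also: cells exposed to compound for 24 h before reading; 0% = DMSO only and the negative end = 92 µM tetraoctylammonium bromide; nearly all actives have a fitted effect of over 60% in size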
Outline: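 Human lymphoblastoid cells (2500/well) were plated in complete medium, incubated 5 hr at 37 C, then exposed to compounds for 24 hr at 37 C. Intracellular ATP was read by CellTiter-Glo luminescence after 30 min at room temperature; AC50 from Hill fits.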

[17] = qHTS Assay for Identification of Small Molecule Inducers of Hypoxia Response (AID 2120; active = well fitted curve in the direction sought with a large enough effect in the signal ratio, with a control signal flat, not every such curve was filed as active; the % refers to the signal ratio; also: 0% is about no effect); conditions: hypoxia response reporter cells, beta-lactamase ratio readout; series mostly up to 104 µM
Outline: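 HRE-beta-lactamase reporter in CellSensor HRE-bla ME-180 cells, 2500 cells/well in Opti-MEM with 0.5% dialyzed FBS; compounds tested as titration series, 17 h at 37 degrees C. CCF4 substrate 2.5 h at room temperature; AC50 from 460/530 nm ratio.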

[18] = biological target: Peroxisome proliferator-activated receptor alpha (Homo sapiens) (UniProt Q07869); assay: qHTS assay for small molecule agonists of the peroxisome proliferator-activated receptor alpha (PPARalpha) signaling pathway (AID 651778); conditions: PathHunter PPARalpha complementation, chemiluminescence, 6 h; hits give high values; also: % of control where 0% means no effect
Chain of Peroxisome proliferator-activated receptor alpha (Homo sapiens) (Q07869 whole entry, looked up): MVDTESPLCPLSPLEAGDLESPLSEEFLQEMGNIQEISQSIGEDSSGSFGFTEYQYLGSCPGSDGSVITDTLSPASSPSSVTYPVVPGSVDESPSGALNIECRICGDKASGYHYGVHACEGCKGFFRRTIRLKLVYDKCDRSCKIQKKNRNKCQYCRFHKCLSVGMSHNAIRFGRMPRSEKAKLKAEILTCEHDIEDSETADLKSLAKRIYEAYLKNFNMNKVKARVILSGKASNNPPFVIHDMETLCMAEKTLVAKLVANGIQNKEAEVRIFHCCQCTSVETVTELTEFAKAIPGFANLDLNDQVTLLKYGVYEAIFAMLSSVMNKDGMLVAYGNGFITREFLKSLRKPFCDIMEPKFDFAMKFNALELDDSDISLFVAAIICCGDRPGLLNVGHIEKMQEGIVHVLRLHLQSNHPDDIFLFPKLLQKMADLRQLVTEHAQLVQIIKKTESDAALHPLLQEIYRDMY
Outline: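 Chemiluminescence from complemented enzyme reported PPARalpha activation in cells after 6 hr of compound treatment at 37 C. The detection reagent was incubated for 60 min at room temperature, and compounds were scored as agonists.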

[19] = qHTS assay for small molecule agonists of the antioxidant response element (ARE) signaling pathway measured by Nrf2-dependant transcriptional activity - cell viability counter screen (AID 720653; active = well fitted curve in the direction sought with a large enough effect in the repeat runs; an effect the other way counts as inactive or inconclusive; also: % is scaled to controls: 0 for no effect and ±100 for the full control effect); conditions: ARE-bla HepG2 viability, CellTiter-Glo ATP luminescence, 16 h; hits give low values
Outline: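 Cytotoxicity counter screen: intracellular ATP quantified by CellTiter-Glo luminescence in the same ARE-bla HepG2 plates, after 16 h compound exposure and a 2 h beta-lactamase substrate step.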

[20] = qHTS assay for cell viability of the p53RE-bla HCT-116 cell line (AID 743292); conditions: p53RE-bla HCT-116 viability, ATP luminescence, 16 h; series mostly up to 95 µM; also: % is scaled to controls: 0 for no effect and ±100 for the full control effect; nearly all actives have a fitted effect of over 55% in size
Outline: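 Luminescent ATP quantitation (CellTiter-Glo) served as the viability read-out; reagent was added after 16 h compound exposure at 37 C and read after 30 min at room temperature. Cells: p53RE-bla HCT-116, 4,000 per well.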

NNC(N)=S
inactive: Potency [1] > 92 µM | Potency [2] | outcome [3] | outcome [4] | outcome [5] | Potency [6] | caspase-3 activation [7] 0.435% | Potency [8] | outcome [9] | outcome [10] | outcome [11] | Potency [12] | Potency [13] | Potency [14] | Potency [15] | Potency [16] | Potency [17] | max response [18] -1.77% | max response [19] 16.5% | Potency [20]

CN(C)C(=O)Nc1ccc(Cl)cc1
inactive: Potency [1] > 92 µM | Potency [2] | outcome [3] | outcome [4] | outcome [5] | Potency [6] | caspase-3 activation [7] 2.1% | Potency [8] | outcome [9] | outcome [10] | outcome [11] | Potency [12] | Potency [13] | Potency [14] | Potency [15] | Potency [16] | Potency [17] | max response [18] -3.6% and -1.79% | max response [19] -16.9% and 1.13% | Potency [20]

OCCCCO
inactive: Potency [1] > 92 µM | Potency [2] | outcome [3] | outcome [4] | outcome [5] | Potency [6] | caspase-3 activation [7] -2.02% | Potency [8] | outcome [9] | outcome [10] | outcome [11] | Potency [12] | Potency [13] | Potency [14] | Potency [15] | Potency [16] | Potency [17] | max response [18] -0.393% | max response [19] -2.13% | Potency [20]

Clc1ccc(Cl)c(Cl)c1
inactive: Potency [1] > 92 µM | Potency [2] | outcome [3] | outcome [4] | outcome [5] | Potency [6] | caspase-3 activation [7] 0.169% | Potency [8] | outcome [9] | outcome [10] | outcome [11] | Potency [12] | Potency [13] | Potency [14] | Potency [15] | Potency [16] | Potency [17] | max response [18] -1.44% and -3.32% | max response [19] 4.11% and 3.77% | Potency [20]

ClCC(Cl)CCl
inactive: Potency [1] > 92 µM | Potency [2] | outcome [3] | outcome [4] | outcome [5] | Potency [6] | caspase-3 activation [7] 1.26% | Potency [8] | outcome [9] | outcome [10] | outcome [11] | Potency [12] | Potency [13] | Potency [14] | Potency [15] | Potency [16] | Potency [17] | max response [18] -4.72% and -1.22% | max response [19] 3.4% and -4.41% | Potency [20]

ClC(Cl)Br
inactive: Potency [1] > 92 µM | Potency [2] | outcome [3] | outcome [4] | outcome [5] | Potency [6] | caspase-3 activation [7] -0.335% | Potency [8] | outcome [9] | outcome [10] | outcome [11] | Potency [12] | Potency [13] | Potency [14] | Potency [15] | Potency [16] | Potency [17] | max response [18] -1.39% | max response [19] 9.16% | Potency [20]
